Bioassay records as filed in PubChem BioAssay.
PLK1 PBD block = PLK1 (human) polo-box domain binding inhibition; Plk1 PBD binding of FITC phosphopeptide, fluorescence polarization; Potency, µM, inactives show max response, negative = inhibition, hits mostly inhibitors; 360,000 compounds, 2.8% hits; AID 720504; P53350; further: potency means the concentration at half of the fitted maximal effect; series mostly up to about 57 µM; on the % scale 0 is the no-effect control and ±100 the full control effect; nearly all actives have a fitted effect of over 65% in size
Target sequence (P53350 whole entry, looked up, the tested form may be a part): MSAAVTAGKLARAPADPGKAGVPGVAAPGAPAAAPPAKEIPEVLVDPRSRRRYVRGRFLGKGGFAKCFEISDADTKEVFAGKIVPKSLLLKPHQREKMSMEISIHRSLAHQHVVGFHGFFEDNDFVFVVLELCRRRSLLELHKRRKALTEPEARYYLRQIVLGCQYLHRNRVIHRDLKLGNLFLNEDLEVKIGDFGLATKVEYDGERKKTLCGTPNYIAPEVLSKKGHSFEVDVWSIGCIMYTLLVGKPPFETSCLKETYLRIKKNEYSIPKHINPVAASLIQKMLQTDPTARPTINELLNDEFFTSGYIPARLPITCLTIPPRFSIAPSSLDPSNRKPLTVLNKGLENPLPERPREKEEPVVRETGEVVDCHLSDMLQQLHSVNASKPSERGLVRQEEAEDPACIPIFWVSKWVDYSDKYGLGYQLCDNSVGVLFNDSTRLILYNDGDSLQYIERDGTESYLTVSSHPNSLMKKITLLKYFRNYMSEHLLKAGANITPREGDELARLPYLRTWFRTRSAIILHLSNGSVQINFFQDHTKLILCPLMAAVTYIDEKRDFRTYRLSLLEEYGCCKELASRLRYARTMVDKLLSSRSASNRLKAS
JMJD2A Tudor = JMJD2A Tudor domain (human) inhibition; O75164; AlphaScreen JMJD2A-Tudor / H3K4me3 peptide binding; Potency, µM (series often up to 114 µM), for inactives: top-dose activity change, negative = inhibition, usual class: inhibitors; 390,000 compounds, 4.4% hits; AID 504339; further: potency means the concentration at half of the fitted maximal effect; on the % scale 0 is the no-effect control and ±100 the full control effect; nearly all actives have a fitted effect of over 50% in size
HP1b binding inh = inhibitors of HP1-beta chromodomain binding to methylated histone tails; Potency, µM (highest dose often 114 µM), for inactives: at the highest dose activity change, negative = inhibition, hits mostly inhibitors; 390,000 compounds, 0.56% hits; AID 540317; AlphaScreen HP1-beta / biotin-H3K9me3 peptide binding; further: potency means the concentration at half of the fitted maximal effect; nearly all actives have a fitted effect of over 70% in size
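HP1-beta protein (50 nM final) preincubated 30 min at room temperature with biotinylated H3(1-18)K9me3 peptide (50 nM) in PBS pH 7.4, 0.01% Tween-20, then compound added for 30 min. AlphaScreen streptavidin donor/nickel chelate acceptor beads (10 ug/mL final), 30 min dark, luminescence read.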
GCN5L2 inh = inhibitors of human GCN5L2 histone acetyltransferase; 390,000 compounds, 0.21% hits; GCN5L2 HAT assay, ThioGlo1 CoA-SH fluorescence; Potency, µM (series often up to 58.9 µM), for inactives: at the top dose activity change, negative = inhibition, hits mostly inhibitors; Q92830; further: potency means the concentration at half of the fitted maximal effect; on the % scale 0 is the no-effect control and ±100 the full control effect
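Titration-based screen in which CoA formation is detected via maleimide probe ThioGlo1 (50uM) turning fluorescent on thiol reaction; substrates H3(1-25) 75uM and acetyl-CoA 70uM, GCN5L2 20nM, 20 min incubation at room temperature.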
PI5P4K alpha inh = inhibitors of human PI5P4K alpha; AID 652105; 330,000 compounds, 1.2% hits; max response, %; PI5P4Kalpha enzyme, ADP-Glo luminescence, 60 min; hits give low values; P48426; active means max response of -50% or lower; inconclusive means between -30% and -50%; inactive means -30% or higher; further: value at the top dose of about 77 µM; on the % scale 0 is the no-effect control and ±100 the full control effect
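ADP-Glo luminescence end-point after a 60 min room-temperature kinase reaction. PI5P4Kalpha and substrate in HEPES pH 7.4 buffer with EGTA, 0.1% CHAPS and 5% DMSO; ATP at 5 microM final.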
BAZ2B inh = inhibitors of human BAZ2B bromodomain | 360,000 compounds, 4.4% hits | AlphaScreen BAZ2B-H3K14Ac peptide displacement | Potency, µM (highest dose often 114 µM), for inactives: at the highest dose activity change, negative = inhibition, usual class: inhibitors; further: potency means the concentration at half of the fitted maximal effect; on the % scale 0 is the no-effect control and ±100 the full control effect; nearly all actives have a fitted effect of over 60% in size
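Inhibition is scored as reduced AlphaScreen emission. The BAZ2B/b-H3(5-23)K14Ac complex (50 nM each) in PBS pH 7.4, 0.01% Tween-20 meets compound (up to 110 uM) for 30 min at RT before bead addition.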
Active calls of the source: *; ? = inconclusive; · = not tested or not shown; [ ] = another dose, or the depositor's remark. The list is not random: actives were taken first. Their share in the collection is about 7%. Unless noted, the call rests on the fitted dose curve; in most records, active means well fitted curve in the direction sought with a large enough effect; inconclusive means small, poorly fitted or top-dose-only effect, or another doubt; inactive means no such curve, though single readings can be large; an effect the other way counts as inactive or inconclusive.

SMILES	PLK1 PBD block	JMJD2A Tudor	HP1b binding inh	GCN5L2 inh	PI5P4K alpha inh	BAZ2B inh
O=c1[nH]nc(Cc2ccc(-c3cccc(Cl)c3)o2)c2ccccc12	-10%	-5%	43%	0%	2	0%
CCOC(=O)c1c(NC(=O)c2noc(C)c2[N+](=O)[O-])sc(C(C)=O)c1C	24µM*	-28%	-21%	-18%	?	-4%
CN(C)c1ccc(NC(=O)Cn2nnc3sc4c(c3c2=O)CCC(C(C)(C)C)C4)cc1 (stereo not drawn)	·	?	-10%	-11%	·	?
COc1ccc2[nH]c3c(=O)n(CCCC(=O)NC4CCC(C)CC4)c(=S)[nH]c3c2c1 (stereo not drawn)	-3%	-13%	23%	-3%	-1	-8%
Cc1cccc(C)c1-n1nnnc1C1(C)CCC(=O)N1c1ccc(N2CCOCC2)cc1 (stereo not drawn)	-23%	·	·	·	1	·
COc1ccc(NC2=C(C(C)=O)C(c3ccccc3)C(C(C)=O)C(C)(O)C2)cc1 (stereo not drawn)	-11%	-25%	12%	-1%	0	-25%
CCCOc1cccc(C(=O)NC(=S)Nc2ccc(N3CCN(C)CC3)cc2)c1	-16%	?	?	-6%	1	-12%
O=C(Nc1cccc(Cl)c1)c1c(NC(=O)C(F)(F)F)sc2c1CCCC2	·	79µM*	?	?	·	50µM*
Cn1cc(C=C2C(=O)OC3(CCCCC3)OC2=O)c2ccccc21	-13%	-22%	27%	-1%	-7	-15%
Cc1cc(=O)c2cc(C(=O)Nc3ccccc3)ccc2[nH]1	·	-30%	13%	-1%	·	-10%
CCCc1sc(N/N=C/c2ccccn2)nc1-c1ccc(Br)cc1	-3%	50µM*	6%	-10%	·	-33%
O=C(c1ccccc1)c1cn(Cc2ccc(F)cc2)c2ccccc2c1=O	·	-25%	16%	-8%	·	-22%
CC(C)c1nn2c(=O)cc(COC(=O)c3cccs3)nc2s1	·	-15%	-19%	4%	·	-3%
COc1ccccc1CNC(=O)C1(C)CCCCN1C (stereo not drawn)	-11%	·	·	·	6	·
COc1ccc(CNCc2ccc(OC)c3ccccc23)cc1	-1%	?	-17%	-3%	0	?
O=C(CCNC(=O)c1ccccc1Cl)NCc1cccnc1	-9%	-3%	15%	2%	-6	9%
C(=N\N1CCN(Cc2cccc3ccccc23)CC1)/c1ccco1	-12%	56µM*	45µM*	-4%[0.501 µM]	-4	?
CCOC(=O)C1=C(C)C(c2ccc(OC)cc2)NC(=S)N1 (stereo not drawn)	6µM*	-85%[57.1 µM]	-14%	4%	-30	1%
Clc1cccc(-c2ccc(CNCc3ccccn3)o2)c1	-2%	56µM*	-16%	0%	18	22µM*
COc1cc(OC)cc(C(=O)NC(=S)Nc2cccnc2)c1	-14%	-8%[11.4 µM]	15%	5%	2	-15%
Cc1nnc(NC(=O)c2ccc(S(=O)(=O)N(C)Cc3ccccc3)cc2)o1	-9%	?	43%	4%	-10	79µM*
O=C(NCc1ccc(Cl)cc1)N1CCN(Cc2ccccc2)CC1	-14%	-5%	23%	-4%	-1	-1%
COc1ccc(N=C2C(=S)N(c3ccc(OC)cc3)C(=NS(=O)(=O)c3ccccc3)N2c2ccccc2)cc1	3µM*	?	10µM*	·	?	·
O=C(N/N=C/c1ccc([N+](=O)[O-])o1)c1cc2c(ccc3ccccc32)o1	15µM*	?	-10%	-15%	-24	56µM*
CC(=O)Nc1c(Cl)cc2c(c1Cl)Cc1cc(C#N)ccc1-2	4%	-2%	28%	·	-8	·
SMILES	PLK1 PBD block	JMJD2A Tudor	HP1b binding inh	GCN5L2 inh	PI5P4K alpha inh	BAZ2B inh
Cn1c(SCc2ccccc2)nnc1-c1ccc2nonc2c1	-10%	-18%	-16%	-7%	-3	12%
CN(C)c1cccc(NC2=CC(=[N+]3CCOCC3)CC(C)(C)C2)c1	-14%	89µM*	-7%	3%[0.501 µM]	-3	?
O=C(CSc1ccccc1)N1CCN(S(=O)(=O)c2ccccc2)CC1	12µM*	-18%	21%	-7%	-6	-3%
CCOC(=O)c1c(NC(=O)c2c(C(=O)O)cccc2[N+](=O)[O-])sc2c1CCCC2	12µM*	?	?	-5%	?	-24%
Cc1ccccc1C1CCCN(Cc2nc(C3CC3)no2)C1 (stereo not drawn)	0%	8%	41%	-13%	3	7%
Cc1[nH]n(-c2ccccc2)c(=O)c1/C=N/c1nn[nH]n1	24µM*	-10%[11.4 µM]	20%	?	8	?
COC(=O)CCN1CCN(S(=O)(=O)c2ccc3c(c2)OCCO3)CC1	2%	0%	38%	-2%	4	7%
COc1cccc(/C=C2\SC(=S)N(CCCC(=O)N3CCCCC3)C2=O)c1	1%	40µM*	?	-3%	0	11µM*
CCC(=O)Nc1cccc(NC(=S)NC(=O)c2cc3ccccc3o2)c1	27µM*	-19%[57.1 µM]	6%	-5%	1	-31%
S=C(Nc1ccccc1)c1nc2ccccc2s1	-12%	40µM*	?	0%	19	-38%
CCC(C)NCCOCCOc1cc(C)c(Cl)c(C)c1 (stereo not drawn)	-12%	4µM*	?	-2%	6	79µM*
C=CCc1ccccc1OCCNCCCOC	-6%	2.5µM*	-36%	-5%	0	-35%
COc1ccc(OC)c(-c2cc(C3CCN(c4cc(Cl)nc(N)n4)CC3)[nH]n2)c1	-17%	?	-19%	-5%	17	?
CCOc1ccccc1NC(=O)CSc1nnc(-c2cccnc2)o1	24µM*	-12%	-1%	0%	2	10%
O=C1CCC(C(=O)Nc2cc(C(F)(F)F)ccc2-n2cncn2)=NN1	-19%	-4%	30%	-3%	1	-1%
COC(=O)/C=C1/SC(=NC(=O)c2ccc(Cl)cc2)NC1=O	34µM*	?	-14%	·	-10	·
CC(=O)Oc1ccc2nc(-c3cccs3)oc(=O)c2c1	-12%	-5%	16%	-12%	2	-1%
Fc1ccc(-n2c(=S)[nH]c3cccnc32)cc1	12µM*	16µM*	71µM*	-17%	-1	5%
